The values below come from PubChem BioAssay (NCATS).

Results filed as inconclusive are left out. A number with no mark means an inactive call. Calls of active or inactive are those of the source. The call rests on the fitted dose curve; in most records, active means well fitted inhibition curve with a large enough effect; inconclusive means small, poorly fitted or top-dose-only effect; inactive means no such curve, though single readings can be large or run the other way.

This experiment in a line: Counterscreen for APE1 Inhibitors: Fluorescent Dye Displacement Validation Assay (AID 1707).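 Further: plate controls were ThO with dsDNA and no compound for no effect and ThO without dsDNA for full effect.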 The settings on record: fluorescent dye displacement from DNA; series mostly up to 57.1 µM; activity change, negative = inhibition: at the top concentration. The text has this:
In order to distinguish true inhibitors of DNA-processing enzymes from promiscuous DNA-binding compounds among screening assay hits, we developed a homogeneous and miniaturized assay based on fluorescent dye displacement test as originally described by Tse and Boger (Accounts of Chemical Research (2004) 37: 61-69). The assay is based on the strong enhancement of fluorescence when Thiazole Orange (ThO) binds to double-stranded DNA: conversely, in the presence of a DNA-binding compound, Thiazole Orange is displaced from the DNA and its fluorescence is reduced.
Buffer. 50 mM Tris-HCl (pH7.5) containing 50mM NaCl, 2 mM MgCl2, and 0.01% Tween-20.
Buffer containing 250 nM ThO in columns 3 and 4 as negative control (no dsDNA).
Reaction mixture: 250 nM ThO and 50 nM dsDNA at final concentration dispensed throughout the plate: in columns 1, 2, 5-48. Column 1 is neutral (100% activity).
5''TAMRA- TC ACC FTC GTA CGA CTC
3'' AG TGG GAG CAT GCT GAG
where F denotes tetrahydrofuran.
Control: Pintool transfer of control compound WB64 (W4761, Sigma-Aldrich) to column 2 of all assay plates as a two-fold 16-point dilution in duplicate (concentration range 5.75 uM - 0.175 nM).
Four uL of reaction mixtures were dispensed to 1536-well Greiner black solid bottom plates. Compounds (23 nL) were transferred […] in order to measure the endpoint fluorescence using 480 nm excitation and 540 nm emission fluorescence protocol.
(A counterscreen serves to expose hits that act by an unwanted route or on another target.)
Turning to `N[C@@H](Cc1c[nH]c2ccc(O)cc12)C(=O)O`, the “activity change, negative = inhibition” value was 3.08%.
Regarding `CC(C)NCC(O)c1ccc(O)c(O)c1` (stereo not given), the Potency entry is “inactive”.
In the case of `CC1COc2c(N3CCN(C)CC3)c(F)cc3c(=O)c(C(=O)O)cn1c23` (stereo not given), the “activity change, negative = inhibition” value was 0.389%.
The same measure, in the same setting: under `CC(C)C(=O)Nc1ccc([N+](=O)[O-])c(C(F)(F)F)c1` stands -1.79%.
On the same count and under the same terms, under `Cc1ccccc1N1C(=O)c2cc(S(N)(=O)=O)c(Cl)cc2NC1C` (stereo not given) stands -0.151%.
In the case of `Clc1ccc2c(c1)C(N1CCNCC1)=Nc1ccccc1O2`, the “activity change, negative = inhibition” value is 2.42%.
Same read-out and setting: under `COC(=O)Nc1nc2ccc(C(=O)c3cccs3)cc2[nH]1` stands 29.6%; under `CN(C)c1nc(N(C)C)nc(N(C)C)n1`, 0.275%; under `NC(=O)NO`, 2.88%.
For the compound `OCCN1CCN(CCCN2c3ccccc3Sc3ccc(C(F)(F)F)cc32)CC1`, the “activity change, negative = inhibition” value is 1%.
Same read-out and setting: under `CC[N+](CC)(CC)CCOc1cccc(OCC[N+](CC)(CC)CC)c1OCC[N+](CC)(CC)CC` stands 2.74%; under `O=C(CCCN1CCC(O)(c2ccc(Cl)cc2)CC1)c1ccc(F)cc1`, -0.569%.
On the same count and under the same terms, the figure for `O=C(c1ccc(F)cc1)C1CCN(CCn2c(=O)[nH]c3ccccc3c2=O)CC1` is -5.4%; for `CCOC(=O)Nc1ccc(NCc2ccc(F)cc2)nc1N` it is 42%.
For the compound `COc1cc2c(c(OC)c1OC)-c1ccc(OC)c(=O)cc1[C@@H](NC(C)=O)CC2`, the “activity change, negative = inhibition” value was -0.87%.
Still for that read-out and setting: under `Clc1ccccc1C(c1ccccc1)(c1ccccc1)n1ccnc1` stands 0.576%; under `NC12CC3CC(CC(C3)C1)C2`, 213%.
Still for that read-out and setting: the figure for `Cc1cnc(C(=O)NCCc2ccc(S(=O)(=O)NC(=O)NC3CCCCC3)cc2)cn1` is -3.01%; for `CC(CCc1ccc(O)cc1)NCCc1ccc(O)c(O)c1` (stereo not given) it is 2.59%.
On to `Cc1cn([C@H]2C=C[C@@H](CO)O2)c(=O)[nH]c1=O`, for which the “activity change, negative = inhibition” value was -1.12%.
The same measure, in the same setting: under `Fc1ccc([C@@H]2CCNC[C@H]2COc2ccc3c(c2)OCO3)cc1` stands -1.16%.
Regarding `CCOC(=O)C(C)(C)Oc1ccc(Cl)cc1`, the “activity change, negative = inhibition” value is -0.907%.
Same read-out and setting: the figure for `Nc1c2c(nc3ccccc13)CCCC2` is -1.92%.
In the case of `CN1C2CCC1CC(OC(=O)C(CO)c1ccccc1)C2` (stereo not given), the Potency entry was “inactive”.
`O=C1N(c2ccccc2)c2ccccc2C1(Cc1ccncc1)Cc1ccncc1`: the “activity change, negative = inhibition” value was -0.911%.
For `CCCNCC(O)COc1ccccc1C(=O)CCc1ccccc1` (stereo not given), the “activity change, negative = inhibition” value is -1.97%.
Still for that read-out and setting: under `NCCS(=O)(=O)O` stands 0.621%.
Take `CCOC(=O)c1ncn2c1CN(C)C(=O)c1cc(F)ccc1-2`: the “activity change, negative = inhibition” value was -0.553%.
With `O=c1[nH]cc(F)c(=O)[nH]1`, the “activity change, negative = inhibition” value was 2.53%.
As for `CNCCCC12CCC(c3ccccc31)c1ccccc12`, the “activity change, negative = inhibition” value is -3.1%.
In the case of `CN(C)CCC=C1c2ccccc2C=Cc2ccccc21`, the “activity change, negative = inhibition” value is 2.05%.
On the same count and under the same terms, the figure for `CCc1cccc2c3c([nH]c12)C(CC)(CC(=O)O)OCC3` (stereo not given) is 1.21%; for `COc1ccc2[nH]cc(CCNC(C)=O)c2c1` it is 3.65%; for `COc1ccc(CCN(C)CCCC(C#N)(c2ccc(OC)c(OC)c2)C(C)C)cc1OC` (stereo not given) it is -0.479%.
The same measure, in the same setting: the figure for `C[C@](N)(Cc1ccc(O)c(O)c1)C(=O)O` is 5.76%; for `Cc1cc(C(C)(C)C)cc(C)c1CC1=NCCN1` it is 2.15%.
As for `COc1nc(C)nc(Cl)c1NC1=NCCN1`, the “activity change, negative = inhibition” value was 1.38%.
On to `CN1CCN(CCCN2c3ccccc3Sc3ccc(Cl)cc32)CC1`, for which the “activity change, negative = inhibition” value was -0.906%.
Turning to `O=c1c(-c2ccc(O)cc2)coc2cc(O)cc(O)c12`, the “activity change, negative = inhibition” value is -3.42%.
Same read-out and setting: the figure for `CC(C)Cc1ccc(C(C)C(=O)O)cc1` (stereo not given) is -0.325%.
